# Laboratory results taken from PubChem BioAssay (EPA / NIEHS).
# “And” between values parts separate entries of the source, which are not always exact repeats. Identical values can stand only once. Records with an inconclusive call do not appear. More than one record can exist for a structure, and the calls need not agree. The source made the active and inactive calls. The calls were made as follows: active = hit-call score of the fitted dose curve at least 0.9, where 1 is the maximum; inconclusive = response in the unintended direction; inactive = score below 0.9.
# Legend:
# [1] = target: human AKT serine/threonine Kinase 1 (AKT1), AKT1 (gene 207) (UniProt P31749); assay: NVS_ENZ_hAKT1: NovaScreen (NVS) Enzymatic Assay for human AKT serine/threonine Kinase 1 (AKT1) (AID 2283138)
# Chain of human AKT serine/threonine Kinase 1 (AKT1), AKT1 (gene 207) (P31749 whole entry, looked up): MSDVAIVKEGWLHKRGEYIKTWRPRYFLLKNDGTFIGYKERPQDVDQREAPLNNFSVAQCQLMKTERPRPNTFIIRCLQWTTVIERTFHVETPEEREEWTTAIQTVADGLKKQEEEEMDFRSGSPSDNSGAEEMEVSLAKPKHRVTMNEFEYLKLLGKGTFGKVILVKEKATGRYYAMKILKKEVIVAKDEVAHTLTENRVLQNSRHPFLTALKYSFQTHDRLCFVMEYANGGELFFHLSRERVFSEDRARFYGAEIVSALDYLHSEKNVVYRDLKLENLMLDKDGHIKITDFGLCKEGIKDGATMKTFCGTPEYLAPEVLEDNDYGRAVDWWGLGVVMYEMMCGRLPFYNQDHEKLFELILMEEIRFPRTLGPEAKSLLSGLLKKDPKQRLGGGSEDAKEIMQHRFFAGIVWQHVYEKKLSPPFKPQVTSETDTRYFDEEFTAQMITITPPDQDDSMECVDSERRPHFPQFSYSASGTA
# Procedure, shortened: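 Fluorescence and mobility-shift readout of kinase activity, taken 1 h post-dosing in a cell-free format with recombinant protein. Primary screen at 25 uM in duplicate; hits (e.g. 30% inhibition) retested in concentration series topping at 50 uM.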
# [2] = target: human Aurora Kinase A - serine/threonine-protein Kinase 6 (AurA), AURKA (gene 6790) (UniProt O14965); assay: NVS_ENZ_hAurA: NovaScreen (NVS) Enzymatic Assay for human Aurora Kinase A - serine/threonine-protein Kinase 6 (AurA) (AID 2283142)
# Chain of human Aurora Kinase A - serine/threonine-protein Kinase 6 (AurA), AURKA (gene 6790) (O14965 whole entry, looked up): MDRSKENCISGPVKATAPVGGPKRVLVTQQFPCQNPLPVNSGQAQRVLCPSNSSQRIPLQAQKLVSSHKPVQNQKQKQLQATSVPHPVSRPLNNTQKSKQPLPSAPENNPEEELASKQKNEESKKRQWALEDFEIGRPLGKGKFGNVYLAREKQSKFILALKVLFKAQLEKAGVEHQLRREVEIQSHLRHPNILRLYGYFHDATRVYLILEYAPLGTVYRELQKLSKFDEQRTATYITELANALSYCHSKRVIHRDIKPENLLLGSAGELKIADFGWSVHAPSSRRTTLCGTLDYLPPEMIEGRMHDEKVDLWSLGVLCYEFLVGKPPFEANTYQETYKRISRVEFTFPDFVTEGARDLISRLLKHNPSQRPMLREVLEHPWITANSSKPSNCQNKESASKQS
# Procedure, shortened: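 Recombinant human AurA activity read by fluorescence after mobility-shift separation of product from substrate; 1 hour incubation. Chemicals first run in duplicate at 25 uM, then concentration series to 50 uM if over threshold; fitted relative to DMSO.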
# CDK2 (gene 1017) = CDK2 (gene 1017) (UniProt P24941); assay: NVS_ENZ_hCDK2: NovaScreen (NVS) Enzymatic Assay for human Cyclin-Cependent Kinase 2 (CDK2) (AID 2283144)
# Procedure, shortened: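 Compounds screened in duplicate at 25 uM, then in singleton concentration-response to a maximum of 50 uM, against recombinant CDK2; kinase activity read 1 hr after dosing by fluorescence with mobility-shift separation of substrate and product.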
# [3] = target: human Casein Kinase 1-delta (CK1D), CSNK1D (gene 1453) (UniProt P48730); assay: NVS_ENZ_hCK1D: NovaScreen (NVS) Enzymatic Assay for human Casein Kinase 1-delta (CK1D) (AID 2283148)
# Procedure, shortened: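 Recombinant human CK1-delta, cell-free; fluorescent substrate with electrophoretic mobility-shift separation of product, read 1 h after dosing. Single 25 uM duplicate screen, then concentration-response up to 50 uM; loss of signal vs DMSO.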
# [4] = target: human Ephrin type-A Receptor 2 (EphA2), EPHA2 (gene 1969) (UniProt P29317); assay: NVS_ENZ_hEphA2: NovaScreen (NVS) Enzymatic Assay for human Ephrin type-A Receptor 2 (EphA2) (AID 2283155)
# Procedure, shortened: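 Enzyme activity of recombinant EphA2 read by fluorescence after mobility-shift separation, 1 h after dosing. Chemicals first tested at 25 uM (duplicate); those passing threshold run as concentration series, top 50 uM, single replicate, relative to DMSO.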
# [5] = target: human Ephrin type-B Receptor 2 (EphB2), EPHB2 (gene 2048) (UniProt P29323); assay: NVS_ENZ_hEphB2: NovaScreen (NVS) Enzymatic Assay for human Ephrin type-B Receptor 2 (EphB2) (AID 2283156)
# Procedure, shortened: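 Compounds were first tested in duplicate at 25 uM, with hits rerun singly in concentration series up to 50 uM. Enzyme activity on fluorescent substrate was read at 1 h by mobility-shift separation, scored as signal loss relative to DMSO.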
# [6] = target: human Ephrin type-A Receptor 1 (EphA1), EPHA1 (gene 2041) (UniProt P21709); assay: NVS_ENZ_hEphA1: NovaScreen (NVS) Enzymatic Assay for human Ephrin type-A Receptor 1 (EphA1) (AID 2283158);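 also: activity is signal loss versus DMSO meaning EphA1 kinase inhibition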
# Chain of human Ephrin type-A Receptor 1 (EphA1), EPHA1 (gene 2041) (P21709 whole entry, looked up): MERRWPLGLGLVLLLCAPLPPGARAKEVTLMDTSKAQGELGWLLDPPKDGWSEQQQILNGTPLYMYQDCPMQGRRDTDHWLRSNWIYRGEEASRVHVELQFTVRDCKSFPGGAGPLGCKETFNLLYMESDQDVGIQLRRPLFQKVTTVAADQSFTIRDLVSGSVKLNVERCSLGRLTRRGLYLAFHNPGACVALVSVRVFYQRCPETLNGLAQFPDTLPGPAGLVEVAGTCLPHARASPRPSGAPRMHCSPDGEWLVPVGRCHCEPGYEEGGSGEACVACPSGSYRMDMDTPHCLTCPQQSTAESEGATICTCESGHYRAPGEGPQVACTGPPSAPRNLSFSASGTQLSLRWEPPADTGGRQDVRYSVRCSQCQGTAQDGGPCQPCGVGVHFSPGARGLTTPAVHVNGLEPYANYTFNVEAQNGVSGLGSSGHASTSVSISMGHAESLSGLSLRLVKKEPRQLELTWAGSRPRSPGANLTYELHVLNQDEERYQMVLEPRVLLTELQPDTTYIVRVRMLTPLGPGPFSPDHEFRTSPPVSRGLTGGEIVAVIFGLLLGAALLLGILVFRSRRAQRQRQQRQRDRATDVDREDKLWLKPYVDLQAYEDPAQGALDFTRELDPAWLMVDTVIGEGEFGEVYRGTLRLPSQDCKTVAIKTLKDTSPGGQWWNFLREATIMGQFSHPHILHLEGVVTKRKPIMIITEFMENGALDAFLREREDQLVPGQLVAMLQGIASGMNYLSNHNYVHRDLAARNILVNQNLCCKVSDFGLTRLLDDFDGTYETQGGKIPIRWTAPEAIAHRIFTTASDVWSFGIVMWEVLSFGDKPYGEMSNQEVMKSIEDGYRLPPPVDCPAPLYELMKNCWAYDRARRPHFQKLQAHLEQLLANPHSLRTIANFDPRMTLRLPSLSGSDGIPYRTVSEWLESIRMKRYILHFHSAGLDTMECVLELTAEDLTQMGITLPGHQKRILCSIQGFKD
# Procedure, shortened: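 Cell-free kinase activity with recombinant protein, 1 hour after dosing; product separated by electrophoretic mobility shift, fluorescence read. Primary screen at 25 uM in duplicate; hits run as concentration-response up to 50 uM, relative to DMSO.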
# [7] = target: human Fibroblast Growth Factor Receptor 1 (FGFR1), FGFR1 (gene 2260) (UniProt P11362); assay: NVS_ENZ_hFGFR1: NovaScreen (NVS) Enzymatic Assay for human Fibroblast Growth Factor Receptor 1 (FGFR1) (AID 2283159)
# Procedure, shortened: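 Cell-free recombinant kinase with fluorescent substrate, product separated by electrophoretic mobility shift; read 1 hour after dosing, loss of signal relative to DMSO. Initial screen in duplicate at 25 uM, actives followed in concentration series.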
# [8] = target: human Casein Kinase 2- alpha 2 beta 2 (CK2a2b2), CSNK2A1 (gene 1457) (UniProt P68400); assay: NVS_ENZ_hCK2a2b2: NovaScreen (NVS) Enzymatic Assay for human Casein Kinase 2- alpha 2 beta 2 (CK2a2b2) (AID 2283147)
# Chain of human Casein Kinase 2- alpha 2 beta 2 (CK2a2b2), CSNK2A1 (gene 1457) (P68400 whole entry, looked up): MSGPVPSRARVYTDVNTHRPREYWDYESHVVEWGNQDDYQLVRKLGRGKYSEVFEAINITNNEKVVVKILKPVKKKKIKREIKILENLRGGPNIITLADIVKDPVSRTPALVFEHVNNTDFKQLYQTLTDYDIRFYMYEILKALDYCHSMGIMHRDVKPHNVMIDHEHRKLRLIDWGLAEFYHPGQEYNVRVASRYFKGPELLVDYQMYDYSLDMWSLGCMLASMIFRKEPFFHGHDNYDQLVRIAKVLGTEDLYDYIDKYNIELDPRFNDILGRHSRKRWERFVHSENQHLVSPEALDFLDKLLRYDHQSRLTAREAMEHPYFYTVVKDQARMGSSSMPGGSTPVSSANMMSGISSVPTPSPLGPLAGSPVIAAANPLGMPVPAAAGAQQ
# Procedure, shortened: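 Compounds were first screened in duplicate at 25 uM, and those passing the threshold were re-tested in concentration series up to a 50 uM maximum. Kinase activity of recombinant human CK2 α2β2 was measured 1 h after dosing by fluorescent substrate/product mobility-shift separation.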
# [9] = target: human Beta-secretase (BACE), BACE1 (gene 23621) (UniProt P56817); assay: NVS_ENZ_hBACE: NovaScreen (NVS) Enzymatic Assay for human Beta-secretase (BACE) (AID 2283140);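 also: hits are inhibitors that reduce fluorescent substrate signal versus DMSO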
# Chain of human Beta-secretase (BACE), BACE1 (gene 23621) (P56817 whole entry, looked up): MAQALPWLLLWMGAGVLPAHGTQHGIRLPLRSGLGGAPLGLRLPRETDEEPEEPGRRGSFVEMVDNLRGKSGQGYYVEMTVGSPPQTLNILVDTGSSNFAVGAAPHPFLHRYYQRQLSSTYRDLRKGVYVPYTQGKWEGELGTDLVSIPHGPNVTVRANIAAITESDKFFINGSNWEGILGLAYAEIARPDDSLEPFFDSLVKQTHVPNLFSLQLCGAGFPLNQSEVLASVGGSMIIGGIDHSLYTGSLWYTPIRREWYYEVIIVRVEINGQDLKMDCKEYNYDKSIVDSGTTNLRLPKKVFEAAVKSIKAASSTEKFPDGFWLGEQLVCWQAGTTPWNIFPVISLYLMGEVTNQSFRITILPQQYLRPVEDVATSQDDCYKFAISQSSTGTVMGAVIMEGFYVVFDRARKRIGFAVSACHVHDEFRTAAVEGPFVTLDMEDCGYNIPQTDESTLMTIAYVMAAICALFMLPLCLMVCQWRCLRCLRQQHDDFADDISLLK
# Procedure, shortened: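 SF9-expressed enzyme, cell-free; fluorescent substrate readout after 1 h. Screened at 25 uM single concentration, duplicate; hits retested in concentration series. Activity relative to DMSO baseline, loss-of-signal.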
# Caspase-3 (Homo sapiens) = Caspase-3 (Homo sapiens) (UniProt P42574); assay: NVS_ENZ_hCASP3: NovaScreen (NVS) Enzymatic Assay for human Caspase 3 (CASP3) (AID 2283139)
# Chain of Caspase-3 (Homo sapiens) (P42574 whole entry, looked up): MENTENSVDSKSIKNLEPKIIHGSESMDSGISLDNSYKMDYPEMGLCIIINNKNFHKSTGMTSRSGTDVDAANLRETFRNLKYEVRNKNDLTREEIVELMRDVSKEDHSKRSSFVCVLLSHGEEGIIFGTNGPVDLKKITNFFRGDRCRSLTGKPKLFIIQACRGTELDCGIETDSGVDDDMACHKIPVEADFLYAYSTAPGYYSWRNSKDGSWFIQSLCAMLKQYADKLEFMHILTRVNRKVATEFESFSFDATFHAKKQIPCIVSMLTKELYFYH
# Procedure, shortened: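 Single-concentration screening at 25 uM in duplicate, with concentration-response follow-up to a 50 uM maximum for chemicals passing the threshold. Caspase-3 (human, E. coli-expressed) activity was read as substrate fluorescence after 1 h, with loss of signal relative to DMSO.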
# [10] = target: human Ephrin type-B Receptor 1 (EphB1), EPHB1 (gene 2047) (UniProt P54762); assay: NVS_ENZ_hEphB1: NovaScreen (NVS) Enzymatic Assay for human Ephrin type-B Receptor 1 (EphB1) (AID 2283154)
# Chain of human Ephrin type-B Receptor 1 (EphB1), EPHB1 (gene 2047) (P54762 whole entry, looked up): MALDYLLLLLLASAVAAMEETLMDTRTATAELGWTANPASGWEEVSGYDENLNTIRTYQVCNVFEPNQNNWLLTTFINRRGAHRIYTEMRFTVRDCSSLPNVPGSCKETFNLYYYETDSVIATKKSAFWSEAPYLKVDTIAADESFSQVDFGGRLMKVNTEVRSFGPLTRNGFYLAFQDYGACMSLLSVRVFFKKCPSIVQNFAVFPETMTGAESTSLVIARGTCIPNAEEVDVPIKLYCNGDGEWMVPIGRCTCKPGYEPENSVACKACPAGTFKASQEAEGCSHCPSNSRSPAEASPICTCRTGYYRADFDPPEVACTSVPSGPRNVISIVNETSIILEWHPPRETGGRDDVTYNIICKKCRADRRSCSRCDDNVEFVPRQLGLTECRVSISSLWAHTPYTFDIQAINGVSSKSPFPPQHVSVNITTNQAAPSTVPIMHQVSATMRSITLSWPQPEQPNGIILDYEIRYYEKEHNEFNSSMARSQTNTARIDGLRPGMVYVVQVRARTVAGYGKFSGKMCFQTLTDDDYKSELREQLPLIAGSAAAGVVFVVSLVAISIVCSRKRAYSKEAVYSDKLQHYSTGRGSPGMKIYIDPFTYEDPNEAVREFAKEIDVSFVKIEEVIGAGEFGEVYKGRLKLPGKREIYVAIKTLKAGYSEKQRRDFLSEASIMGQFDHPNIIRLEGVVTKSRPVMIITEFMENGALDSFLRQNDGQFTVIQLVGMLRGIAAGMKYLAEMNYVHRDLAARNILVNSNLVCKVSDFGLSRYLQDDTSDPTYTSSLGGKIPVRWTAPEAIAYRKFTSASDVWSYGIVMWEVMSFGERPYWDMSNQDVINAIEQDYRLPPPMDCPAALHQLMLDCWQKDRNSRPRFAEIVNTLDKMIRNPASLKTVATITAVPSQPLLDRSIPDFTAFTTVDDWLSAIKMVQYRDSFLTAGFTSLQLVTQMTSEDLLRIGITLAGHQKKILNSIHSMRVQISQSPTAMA
# Procedure, shortened: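 Recombinant EphB1 activity read by fluorescence after mobility-shift separation of product from substrate, 1 h post-dosing. Compounds screened in duplicate at 25 uM; inhibition scored as signal loss relative to DMSO.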
# [11] = target: human Esterase Plasma (ES), BCHE (gene 590) (UniProt P06276); assay: NVS_ENZ_hES: NovaScreen (NVS) Enzymatic Assay for human Esterase Plasma (ES) (AID 2283157)
# Procedure, shortened: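 Screening ran at 25 uM in duplicate, followed by singleton concentration series reaching 50 uM for actives. Human plasma protein, colorimetric detection, 0.25 h exposure, DMSO negative control.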
# [12] = target: human Caspase 8 (CASP8), CASP8 (gene 841) (UniProt Q14790); assay: NVS_ENZ_hCASP8: NovaScreen (NVS) Enzymatic Assay for human Caspase 8 (CASP8) (AID 2283146)
# Procedure, shortened: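 The primary screen tested compounds in duplicate at a single 25 uM concentration, with actives followed up in concentration series. Activity of recombinant (E. coli) protease was measured by fluorescence 1 h post-dose, as signal loss against DMSO.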
# [13] = target: human Caspase 5 (CASP5), CASP5 (gene 838) (UniProt P51878); assay: NVS_ENZ_hCASP5: NovaScreen (NVS) Enzymatic Assay for human Caspase 5 (CASP5) (AID 2283137)
# Procedure, shortened: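 Fluorescent substrate readout of CASP5 activity (loss-of-signal), measured 2 h post-dose. Protein expressed in E. coli. Primary screen duplicate at 25 uM; actives meeting threshold (e.g., 30% inhibition) rerun singleton, max 50 uM.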
# [14] = target: human AKT serine/threonine Kinase 2 (AKT2), AKT2 (gene 208) (UniProt P31751); assay: NVS_ENZ_hAKT2: NovaScreen (NVS) Enzymatic Assay for human AKT serine/threonine Kinase 2 (AKT2) (AID 2283141)
# Chain of human AKT serine/threonine Kinase 2 (AKT2), AKT2 (gene 208) (P31751 whole entry, looked up): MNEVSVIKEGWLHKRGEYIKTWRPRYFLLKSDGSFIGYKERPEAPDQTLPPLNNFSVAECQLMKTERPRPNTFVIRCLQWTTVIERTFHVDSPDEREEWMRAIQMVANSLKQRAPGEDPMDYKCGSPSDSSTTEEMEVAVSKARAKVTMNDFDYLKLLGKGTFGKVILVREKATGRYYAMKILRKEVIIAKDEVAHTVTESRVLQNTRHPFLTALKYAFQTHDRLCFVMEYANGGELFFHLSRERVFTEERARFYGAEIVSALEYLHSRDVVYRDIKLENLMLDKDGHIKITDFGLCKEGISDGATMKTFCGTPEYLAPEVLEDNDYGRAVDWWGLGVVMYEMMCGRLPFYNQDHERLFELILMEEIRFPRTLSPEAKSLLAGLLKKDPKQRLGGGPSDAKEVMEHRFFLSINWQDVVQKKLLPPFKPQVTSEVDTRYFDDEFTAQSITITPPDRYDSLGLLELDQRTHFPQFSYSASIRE
# Procedure, shortened: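 Cell-free fluorescence/electrophoretic mobility shift readout of recombinant human AKT2 activity, 1 h after chemical dosing. Duplicate primary screen at 25 uM, then singleton concentration-response up to 50 uM; loss of signal versus DMSO baseline.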
# [15] = target: human Caspase 4 (CASP4), CASP4 (gene 837) (UniProt P49662); assay: NVS_ENZ_hCASP4: NovaScreen (NVS) Enzymatic Assay for human Caspase 4 (CASP4) (AID 2283143)
# Procedure, shortened: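 Compounds were first tested in duplicate at 25 uM, and hits were titrated singly to a 50 uM maximum. Recombinant protease from E. coli was read by fluorescence 2 h post-dose, and activity loss was fitted against the DMSO baseline.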
# [16] = target: human Dual Specificity Protein Phosphatase 3 (DUSP3), DUSP3 (gene 1845) (UniProt P51452); assay: NVS_ENZ_hDUSP3: NovaScreen (NVS) Enzymatic Assay for human Dual Specificity Protein Phosphatase 3 (DUSP3) (AID 2283152);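 also: phosphatase activity of recombinant human DUSP3 on a fluorogenic substrate without cells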
# Chain of human Dual Specificity Protein Phosphatase 3 (DUSP3), DUSP3 (gene 1845) (P51452 whole entry, looked up): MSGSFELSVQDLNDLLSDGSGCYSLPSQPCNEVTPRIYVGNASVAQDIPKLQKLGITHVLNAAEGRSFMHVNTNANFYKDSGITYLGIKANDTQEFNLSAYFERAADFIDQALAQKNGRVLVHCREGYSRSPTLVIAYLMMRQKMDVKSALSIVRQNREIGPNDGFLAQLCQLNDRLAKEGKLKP
# Procedure, shortened: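 Cell-free fluorescence-intensity enzyme activity assay with recombinant protein and substrate; loss of signal fitted relative to DMSO baseline. Primary screen in duplicate at 25 uM, actives then run in concentration series; measured 0 h after dosing.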
# [17] = target: human Elastase, ELANE (gene 1991) (UniProt P08246); assay: NVS_ENZ_hElastase: NovaScreen (NVS) Enzymatic Assay for human Elastase (AID 2283153)
# Chain of human Elastase, ELANE (gene 1991) (P08246 whole entry, looked up): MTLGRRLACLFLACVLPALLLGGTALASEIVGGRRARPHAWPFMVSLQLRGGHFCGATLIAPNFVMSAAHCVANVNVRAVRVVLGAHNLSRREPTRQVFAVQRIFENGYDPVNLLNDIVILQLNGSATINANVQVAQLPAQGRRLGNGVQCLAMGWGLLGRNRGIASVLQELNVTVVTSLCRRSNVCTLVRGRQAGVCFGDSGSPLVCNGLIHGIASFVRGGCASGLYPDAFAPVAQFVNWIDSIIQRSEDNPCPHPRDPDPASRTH
# Procedure, shortened: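 Concentration-response to 50 uM max, run singly for chemicals passing a threshold (e.g., 30% inhibition) in a duplicate 25 uM single-point screen. Neutrophil-derived human elastase, absorbance read-out of enzyme activity at 1.5 h; DMSO baseline.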
smiles,measurement,setting,value
CCCN(CCC)c1c([N+](=O)[O-])cc(S(N)(=O)=O)cc1[N+](=O)[O-],outcome,[1],inactive
same,outcome,[2],inactive
same,outcome,CDK2 (gene 1017),inactive
same,outcome,[3],inactive
same,outcome,[4],inactive
same,outcome,[5],inactive
same,outcome,[6],inactive
same,outcome,[7],inactive
CON(C)C(=O)Nc1ccc(Cl)c(Cl)c1,outcome,[1],inactive
same,outcome,[8],inactive
Cc1c(F)c(F)c(COC(=O)C2C(/C=C(\Cl)C(F)(F)F)C2(C)C)c(F)c1F (stereo not drawn),outcome,[9],inactive
C#CCOS(=O)OC1CCCCC1Oc1ccc(C(C)(C)C)cc1 (stereo not drawn),outcome,Caspase-3 (Homo sapiens),inactive
same,AC50,[9],14.8 µM (active)
CC(Oc1ccc(Cl)cc1Cl)C(=O)O (stereo not drawn),outcome,Caspase-3 (Homo sapiens),inactive
C=CCC1=C(C)C(OC(=O)C2C(C=C(C)C)C2(C)C)CC1=O (stereo not drawn),outcome,[9],inactive
CCCCOC(=O)c1ccccc1C(=O)OCCCC,outcome,[1],inactive
same,outcome,[9],inactive
same,outcome,[10],inactive
same,AC50,[11],11 µM (active)
same,outcome,[11],inactive
N#Cc1cc(Br)c(O)c(Br)c1,outcome,[1],inactive
same,outcome,[2],inactive
same,outcome,[12],inactive
same,AC50,[8],13 µM (active)
same,outcome,[10],inactive
same,outcome,[4],inactive
same,outcome,[6],inactive
COc1ccc(C(c2ccc(OC)cc2)C(Cl)(Cl)Cl)cc1,AC50,[13],25 µM (active)
same,AC50,[9],33.9 µM (active)
same,outcome,[10],inactive
COC(=O)C(C)Oc1ccc(Oc2ccc(Cl)cc2Cl)cc1 (stereo not drawn),AC50,[9],5.69 µM (active) and 16.3 µM (active) and 5.37 µM (active)
same,outcome,[10],inactive
CS/C(C)=N/OC(=O)N(C)SN(C)C(=O)O/N=C(\C)SC,outcome,[14],inactive
COc1nc(C)nc(NC(=O)NS(=O)(=O)c2ccccc2CCC(F)(F)F)n1,outcome,[14],inactive
Fc1ccc(Oc2ccnc3cc(Cl)cc(Cl)c23)cc1,outcome,[2],inactive
same,outcome,[12],inactive
CC(C)C1(C)N=C(c2nc3ccccc3cc2C(=O)O)NC1=O (stereo not drawn),outcome,[15],inactive
CCNc1nc(Cl)nc(NC(C)C)n1,outcome,CDK2 (gene 1017),inactive
COc1nc(C)nc(NC(=O)NS(=O)(=O)c2ccccc2Cl)n1,outcome,CDK2 (gene 1017),inactive
O=C(O)COc1nc(Cl)c(Cl)cc1Cl,AC50,[8],13.9 µM (active)
Cc1cc(Cl)ccc1OCC(=O)O,AC50,[8],16.2 µM (active)
CCOC(=O)C(Cl)Cc1cc(-n2nc(C)n(C(F)F)c2=O)c(F)cc1Cl (stereo not drawn),outcome,[16],inactive
CCc1nn(C)c(C(=O)NCc2ccc(C(C)(C)C)cc2)c1Cl,outcome,[16],inactive
COP(=S)(OC)Oc1nc(Cl)c(Cl)cc1Cl,outcome,[17],inactive
COC(=O)C=C(C)OP(=O)(OC)OC,outcome,[17],inactive
C=CC1(C)OC(=O)N(c2cc(Cl)cc(Cl)c2)C1=O (stereo not drawn),outcome,[10],inactive
COP(N)(=O)SC (stereo not drawn),outcome,[5],inactive
COc1cnc(OC)n2nc(NS(=O)(=O)c3c(OCC(F)F)cccc3C(F)(F)F)nc12,outcome,[6],inactive
